S1P4 ag: agonists of human S1P4 receptor. O95977. S1P4-expressing cell line, agonist reporter assay. activation, % at 4.98 µM. actives 0.35% (n = 220,000). AID 1509; in the data active = activation above about 11%
S1P4 antag: blocks the human S1P4 receptor. S1P4-expressing cells, antagonist mode, reporter read-out. inhibition, % at 4.98 µM. actives 0.26% (n = 220,000). AID 1510; in the data active = inhibition above about 29%
Hsp70 act: transcriptional activators of Hsp70; HeLa Hsp70 promoter luciferase reporter, luminescence; scaled: vehicle 0, proteasome-inhibitor control 100%; actives 0.04% (n = 200,000); activation, % at 10 µM;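 active = activation above the mean across all tested compounds plus 3 SD, cutoff set per campaign, cut at about 5.5% in these data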
CHOP inhibitor: blocks CHOP induction under ER stress; CHO-K1 CHOP-promoter luciferase, tunicamycin-induced, 15-18 h; inhibition, % at 10 µM; actives 3.8% (n = 220,000);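 active = compounds that reduced the stress-induced luciferase reporter signal by more than about 70% of percent inhibition, limit read from the data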
S1P4 antag cf: human S1P4 antagonism, confirmation | AID 1524 | actives 71% (n = 520) | S1P4-expressing cell line, antagonist mode, reporter read-out | inhibition, % at 4.98 µM | shares compounds with S1P4 antag; in the data active = inhibition above about 30%
S1P1 antagonist: counter-screen for S1P4 antagonists: antagonists of human S1P1; shares compounds with S1P4 antag; cell-based S1P1 antagonist counterscreen, inhibition; inhibition, % at 4.98 µM; actives 37% (n = 520); in the data active = inhibition above about 40%;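 also: receptor stimulated with S1P near its EC80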
Target sequence (P21453 whole entry, looked up): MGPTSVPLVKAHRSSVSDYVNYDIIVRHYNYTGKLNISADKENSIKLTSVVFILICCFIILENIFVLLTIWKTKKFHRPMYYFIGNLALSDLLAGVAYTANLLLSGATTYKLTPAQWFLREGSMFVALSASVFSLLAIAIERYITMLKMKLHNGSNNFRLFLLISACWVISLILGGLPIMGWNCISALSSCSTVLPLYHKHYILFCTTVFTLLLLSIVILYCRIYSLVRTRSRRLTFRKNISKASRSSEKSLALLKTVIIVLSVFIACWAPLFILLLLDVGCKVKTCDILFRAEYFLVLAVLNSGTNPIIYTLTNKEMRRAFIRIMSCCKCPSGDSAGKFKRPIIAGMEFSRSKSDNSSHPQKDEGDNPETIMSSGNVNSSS
Large screens that a line does not name were inactive (follow-up assays come after a bar, where shown). In the library only some 4.2% were active in any assay of this set; here they are far more common.

COc1ccc(C=C(c2nc3ccccc3s2)c2nc3ccccc3s2)cc1O	S1P4 antag 29.4 | S1P4 antag cf 58.2 | S1P1 antagonist inactive
Cc1ccc2cc(C3CC(c4ccco4)=NN3C(=O)CCC(=O)O)c(Cl)nc2c1 (stereo unspecified)	none
O=[N+]([O-])c1ccc(-n2nnnc2-c2ccccc2)c([N+](=O)[O-])c1	S1P4 antag 35.2 | S1P4 antag cf 52.7 | S1P1 antagonist inactive
COc1ccc(C2C=C(c3ccc(C)cc3)Nc3ncnn32)cc1 (stereo unspecified)	S1P4 antag 29.2 | S1P4 antag cf 43.3 | S1P1 antagonist 43.6
COc1ccc(/C=C2\SC(=S)N(c3cccnc3)C2=O)cc1	none (no result: Hsp70 act)
C=CCOc1nc2c(c(=O)n(C)c(=O)n2C)n1C	none
O=C(Cn1cnc2scc(-c3ccccc3)c2c1=O)N1CCOCC1	none
CCOc1ccc(C(C)=O)cc1N1C(=O)C2C3C=CC(O3)C2C1=O (stereo unspecified)	S1P4 antag 52.6 | S1P4 antag cf inactive | S1P1 antagonist inactive
Oc1ccc(C2C=C(c3ccc(F)cc3)Nc3ncnn32)cc1 (stereo unspecified)	S1P4 antag 42.5 (no result: Hsp70 act) | S1P4 antag cf inactive | S1P1 antagonist inactive
CCOC(=O)CS(=O)(=O)c1nc(-c2ccccc2)cc(C(F)(F)F)n1	S1P4 antag 98.1 (no result: CHOP inhibitor) | S1P4 antag cf 115.5 | S1P1 antagonist inactive
Nc1nc(CCl)nc(Nc2cccc3ccccc23)n1	S1P4 antag 33.0 (no result: Hsp70 act) | S1P4 antag cf 54.6 | S1P1 antagonist inactive
CC(=O)Cn1c(=O)oc2ccccc21	none (no result: Hsp70 act)
COc1ccc(OC)c(-c2c3c([nH]c(=S)c2C#N)CCCC3)c1	none
O=C(Nc1ccc(C(F)(F)F)cc1)c1cccnc1N1CCOCC1	none
CC(NC(=O)c1cccc(Cn2cc([N+](=O)[O-])cn2)c1)c1ccc(C(C)(C)C)cc1 (stereo unspecified)	S1P4 antag 75.8 | S1P4 antag cf inactive | S1P1 antagonist inactive
COc1ccc(CN(C(=O)c2oc3ccccc3c2C)C2CCS(=O)(=O)C2)cc1OC (stereo unspecified)	S1P4 antag 31.8 | S1P4 antag cf inactive | S1P1 antagonist inactive
CCN(CC)CCNC(=O)c1ccc2c(c1NCCO)C(=O)c1ccccc1C2=O	S1P4 antag 80.8 (no result: Hsp70 act) | S1P4 antag cf inactive | S1P1 antagonist inactive
C=CCN(c1ccccc1Cl)S(=O)(=O)c1cc(C(=O)N2CCCC2)ccc1Cl	none (no result: Hsp70 act)
COc1cc2nc(C3CC3)n(NC(=O)c3ccc(Cl)cc3)c(=O)c2cc1OC	none
COc1ccc(/C=N/NC(=O)c2nc(Cl)c(Cl)c(N)c2Cl)cc1COc1ccccc1F	none
COc1ccc(-n2c(Cn3c(=O)sc4ccccc43)nnc2SCC(=O)N2CCOCC2)cc1	none
O=C1OC(c2ccccc2)=C/C1=C/N1CCOCC1	none
COC(=O)COc1ccc(S(=O)(=O)N2CCN(c3ccccc3F)CC2)cc1C	S1P4 antag 34.6 | S1P4 antag cf inactive | S1P1 antagonist inactive
O=C(COC(=O)c1cn(-c2ccccc2)nc1-c1ccccc1)c1ccc([N+](=O)[O-])cc1	none
COc1cc2c3nnc(-c4ccccc4)c-3cn(Cc3ccccc3F)c2cc1OC	S1P4 antag 84.1 | S1P4 antag cf 85.7 | S1P1 antagonist 128.1
O=S(=O)(c1ccc(-c2cc(C(F)(F)F)on2)s1)N1CCCC1	none (no result: Hsp70 act)
COc1ccc(/C=C/C(=O)c2c(O)c(OC)c3occc3c2OC)cc1	S1P4 antag 34.0 | S1P4 antag cf 51.7 | S1P1 antagonist inactive
COc1ccc(/C=N/Nc2nn3cnnc3c3ccccc23)cc1	S1P4 antag 30.4 (no result: Hsp70 act) | S1P4 antag cf inactive | S1P1 antagonist inactive
Cc1ccc(NCCC(=O)c2cccs2)cc1C	none
Cc1ccc(S(=O)(=O)Nc2cccc3ncccc23)s1	S1P4 antag 47.2 (no result: CHOP inhibitor) | S1P4 antag cf 108.0 | S1P1 antagonist 108.7
COc1cc2nc(C3CCC3)n(NC(=O)C3CCC3)c(=O)c2cc1OC	none
Cc1nn(-c2ccccc2)c2c1C(c1ccc(O)c(O)c1)N1C(=N2)C(Nc2ccccc2)=Nc2ccccc21 (stereo unspecified)	S1P4 antag 51.2 | S1P4 antag cf 69.5 | S1P1 antagonist 65.4
Cc1ccc(Cn2nnc(C(=O)Nc3cccc(C)c3C)c2N)cc1	none

Source: PubChem (several laboratories)
